# Assay results taken from ChEMBL document CHEMBL1961873, “Compounds: GSK PKIS; Assays: Nanosyn kinase panel” (2012).
# Assays:
# [1] = system: Tyrosine-protein kinase ABL1 (Homo sapiens), P00519 [T315I]; settings: at 1 µM
# [2] = system: Tyrosine-protein kinase ABL1 (Homo sapiens), P00519 [Y253F]; settings: at 0.1 µM
# [3] = system: Tyrosine-protein kinase ABL1 (Homo sapiens), P00519 [Y253F]; settings: at 1 µM
# [4] = target: Tyrosine-protein kinase ABL1 (Homo sapiens) (UniProt P00519); settings: at 0.1 µM
# [5] = target: Tyrosine-protein kinase ABL1 (Homo sapiens) (UniProt P00519); settings: at 1 µM
# [6] = target: ALK tyrosine kinase receptor (Homo sapiens) (UniProt Q9UM73); settings: at 0.1 µM
# [7] = target: ALK tyrosine kinase receptor (Homo sapiens) (UniProt Q9UM73); settings: at 1 µM
# [8] = target: Tyrosine-protein kinase ABL2 (Homo sapiens) (UniProt P42684); settings: at 0.1 µM
# Sequence of Tyrosine-protein kinase ABL2 (Homo sapiens) (P42684 whole entry): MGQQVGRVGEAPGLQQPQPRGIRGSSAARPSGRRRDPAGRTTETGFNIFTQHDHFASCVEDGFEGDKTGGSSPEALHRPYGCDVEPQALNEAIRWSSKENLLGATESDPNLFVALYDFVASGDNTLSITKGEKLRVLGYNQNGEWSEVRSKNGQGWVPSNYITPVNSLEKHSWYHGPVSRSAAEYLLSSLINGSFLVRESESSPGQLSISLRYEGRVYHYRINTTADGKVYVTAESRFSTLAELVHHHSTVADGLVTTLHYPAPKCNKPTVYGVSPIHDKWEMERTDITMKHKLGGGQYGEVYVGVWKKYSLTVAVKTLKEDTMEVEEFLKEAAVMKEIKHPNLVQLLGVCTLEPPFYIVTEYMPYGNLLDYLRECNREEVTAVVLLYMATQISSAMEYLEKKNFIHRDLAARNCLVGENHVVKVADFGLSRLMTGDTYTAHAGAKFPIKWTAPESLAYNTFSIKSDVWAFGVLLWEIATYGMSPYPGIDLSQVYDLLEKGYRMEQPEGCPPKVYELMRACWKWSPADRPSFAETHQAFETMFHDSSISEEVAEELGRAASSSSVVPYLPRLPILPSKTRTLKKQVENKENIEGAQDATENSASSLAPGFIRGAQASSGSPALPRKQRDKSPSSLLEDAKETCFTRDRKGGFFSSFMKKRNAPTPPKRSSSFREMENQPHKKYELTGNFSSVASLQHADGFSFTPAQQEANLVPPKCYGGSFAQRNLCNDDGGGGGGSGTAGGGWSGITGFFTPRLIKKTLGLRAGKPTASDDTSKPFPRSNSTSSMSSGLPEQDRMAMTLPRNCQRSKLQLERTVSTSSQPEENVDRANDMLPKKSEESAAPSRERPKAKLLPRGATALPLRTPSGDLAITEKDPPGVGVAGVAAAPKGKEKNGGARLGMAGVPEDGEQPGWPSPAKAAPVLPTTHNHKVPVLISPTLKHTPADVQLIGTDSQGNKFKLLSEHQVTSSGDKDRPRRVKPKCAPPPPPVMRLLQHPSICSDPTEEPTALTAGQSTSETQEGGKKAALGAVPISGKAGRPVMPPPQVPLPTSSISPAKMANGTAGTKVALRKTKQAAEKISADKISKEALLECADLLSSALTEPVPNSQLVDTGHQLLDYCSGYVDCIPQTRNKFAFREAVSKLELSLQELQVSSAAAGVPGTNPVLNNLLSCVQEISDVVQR
# [9] = target: Tyrosine-protein kinase ABL2 (Homo sapiens) (UniProt P42684); settings: at 1 µM
# [10] = target: Tyrosine-protein kinase receptor UFO (Homo sapiens) (UniProt P30530); settings: at 0.1 µM
# Sequence of Tyrosine-protein kinase receptor UFO (Homo sapiens) (P30530 whole entry): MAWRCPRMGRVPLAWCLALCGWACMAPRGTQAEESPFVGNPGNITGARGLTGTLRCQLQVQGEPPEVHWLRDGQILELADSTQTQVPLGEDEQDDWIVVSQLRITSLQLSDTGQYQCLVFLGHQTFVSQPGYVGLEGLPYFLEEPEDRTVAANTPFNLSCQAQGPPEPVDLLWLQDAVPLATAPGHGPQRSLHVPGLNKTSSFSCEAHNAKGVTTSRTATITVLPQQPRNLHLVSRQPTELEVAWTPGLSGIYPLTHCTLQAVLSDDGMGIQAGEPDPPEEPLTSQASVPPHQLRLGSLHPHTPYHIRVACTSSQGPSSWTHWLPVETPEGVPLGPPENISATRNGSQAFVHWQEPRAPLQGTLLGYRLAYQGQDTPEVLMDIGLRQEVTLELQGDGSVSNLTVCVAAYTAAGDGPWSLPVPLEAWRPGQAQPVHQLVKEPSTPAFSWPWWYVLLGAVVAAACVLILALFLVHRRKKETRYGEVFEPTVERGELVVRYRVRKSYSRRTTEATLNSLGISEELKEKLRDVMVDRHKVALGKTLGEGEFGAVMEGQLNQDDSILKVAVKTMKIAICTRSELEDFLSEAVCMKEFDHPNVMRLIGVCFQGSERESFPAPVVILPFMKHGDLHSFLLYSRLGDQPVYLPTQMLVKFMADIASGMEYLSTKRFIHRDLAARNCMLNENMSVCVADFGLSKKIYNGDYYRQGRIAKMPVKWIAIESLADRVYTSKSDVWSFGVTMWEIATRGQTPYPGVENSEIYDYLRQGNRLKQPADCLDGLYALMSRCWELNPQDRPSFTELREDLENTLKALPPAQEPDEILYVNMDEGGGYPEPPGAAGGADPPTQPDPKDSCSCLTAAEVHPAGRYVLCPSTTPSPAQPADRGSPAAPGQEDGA
# [11] = target: Tyrosine-protein kinase receptor UFO (Homo sapiens) (UniProt P30530); settings: at 1 µM
# [12] = target: Tyrosine-protein kinase Blk (Homo sapiens) (UniProt P51451); settings: at 0.1 µM
# Sequence of Tyrosine-protein kinase Blk (Homo sapiens) (P51451 2-505 limits assumed): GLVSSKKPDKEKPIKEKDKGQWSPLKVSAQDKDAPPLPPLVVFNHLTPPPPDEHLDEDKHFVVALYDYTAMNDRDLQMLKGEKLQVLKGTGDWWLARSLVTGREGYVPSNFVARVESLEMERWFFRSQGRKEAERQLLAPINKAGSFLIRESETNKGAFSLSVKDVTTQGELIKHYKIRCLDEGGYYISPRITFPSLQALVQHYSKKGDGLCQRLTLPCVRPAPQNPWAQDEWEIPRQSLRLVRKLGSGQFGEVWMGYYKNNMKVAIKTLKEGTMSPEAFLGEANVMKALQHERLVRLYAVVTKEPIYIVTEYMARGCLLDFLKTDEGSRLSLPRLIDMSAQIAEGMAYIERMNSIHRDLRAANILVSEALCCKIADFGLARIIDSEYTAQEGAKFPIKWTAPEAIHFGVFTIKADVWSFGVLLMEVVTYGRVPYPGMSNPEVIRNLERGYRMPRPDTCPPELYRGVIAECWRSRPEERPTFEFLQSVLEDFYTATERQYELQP
# [13] = target: Tyrosine-protein kinase Blk (Homo sapiens) (UniProt P51451); settings: at 1 µM
# [14] = target: T1, Cytoplasmic tyrosine-protein kinase BMX (Homo sapiens) (UniProt P51813); settings: at 0.1 µM
# T1 sequence (whole entry): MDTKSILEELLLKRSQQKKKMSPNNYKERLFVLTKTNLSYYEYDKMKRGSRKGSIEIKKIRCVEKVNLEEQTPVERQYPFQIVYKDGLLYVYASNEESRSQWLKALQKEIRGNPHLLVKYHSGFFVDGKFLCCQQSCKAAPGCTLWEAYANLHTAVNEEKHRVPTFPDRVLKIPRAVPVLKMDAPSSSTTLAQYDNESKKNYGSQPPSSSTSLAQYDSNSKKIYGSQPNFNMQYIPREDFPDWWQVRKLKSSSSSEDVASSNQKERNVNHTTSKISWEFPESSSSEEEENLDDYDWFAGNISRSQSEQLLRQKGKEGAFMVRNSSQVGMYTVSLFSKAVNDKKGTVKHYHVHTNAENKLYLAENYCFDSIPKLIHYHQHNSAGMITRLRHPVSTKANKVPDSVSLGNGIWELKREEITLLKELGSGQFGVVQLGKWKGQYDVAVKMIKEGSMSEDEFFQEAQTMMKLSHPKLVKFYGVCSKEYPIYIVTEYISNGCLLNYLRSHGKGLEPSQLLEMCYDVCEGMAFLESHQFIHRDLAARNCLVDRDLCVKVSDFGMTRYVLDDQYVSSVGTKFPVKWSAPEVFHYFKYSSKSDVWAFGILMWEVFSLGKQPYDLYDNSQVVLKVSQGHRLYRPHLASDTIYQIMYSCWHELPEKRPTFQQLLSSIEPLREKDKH
# [15] = target: T1, Cytoplasmic tyrosine-protein kinase BMX (Homo sapiens); settings: at 1 µM
# [16] = target: Protein-tyrosine kinase 6 (Homo sapiens) (UniProt Q13882); settings: at 0.1 µM
# Sequence of Protein-tyrosine kinase 6 (Homo sapiens) (Q13882 whole entry, looked up): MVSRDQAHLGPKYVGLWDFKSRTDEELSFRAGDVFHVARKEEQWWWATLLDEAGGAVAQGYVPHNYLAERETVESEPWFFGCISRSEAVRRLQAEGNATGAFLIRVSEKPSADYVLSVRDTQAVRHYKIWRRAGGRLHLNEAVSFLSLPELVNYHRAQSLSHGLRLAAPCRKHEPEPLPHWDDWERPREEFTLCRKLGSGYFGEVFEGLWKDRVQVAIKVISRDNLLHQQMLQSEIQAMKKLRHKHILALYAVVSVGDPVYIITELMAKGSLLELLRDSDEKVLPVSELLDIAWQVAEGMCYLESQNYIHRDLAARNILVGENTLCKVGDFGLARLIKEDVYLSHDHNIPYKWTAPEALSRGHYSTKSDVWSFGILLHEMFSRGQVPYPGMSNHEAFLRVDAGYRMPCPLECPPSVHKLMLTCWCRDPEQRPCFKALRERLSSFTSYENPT
# [17] = target: Protein-tyrosine kinase 6 (Homo sapiens) (UniProt Q13882); settings: at 1 µM
# [18] = target: Tyrosine-protein kinase BTK (Homo sapiens) (UniProt Q06187); settings: at 0.1 µM
# Sequence of Tyrosine-protein kinase BTK (Homo sapiens) (Q06187 whole entry): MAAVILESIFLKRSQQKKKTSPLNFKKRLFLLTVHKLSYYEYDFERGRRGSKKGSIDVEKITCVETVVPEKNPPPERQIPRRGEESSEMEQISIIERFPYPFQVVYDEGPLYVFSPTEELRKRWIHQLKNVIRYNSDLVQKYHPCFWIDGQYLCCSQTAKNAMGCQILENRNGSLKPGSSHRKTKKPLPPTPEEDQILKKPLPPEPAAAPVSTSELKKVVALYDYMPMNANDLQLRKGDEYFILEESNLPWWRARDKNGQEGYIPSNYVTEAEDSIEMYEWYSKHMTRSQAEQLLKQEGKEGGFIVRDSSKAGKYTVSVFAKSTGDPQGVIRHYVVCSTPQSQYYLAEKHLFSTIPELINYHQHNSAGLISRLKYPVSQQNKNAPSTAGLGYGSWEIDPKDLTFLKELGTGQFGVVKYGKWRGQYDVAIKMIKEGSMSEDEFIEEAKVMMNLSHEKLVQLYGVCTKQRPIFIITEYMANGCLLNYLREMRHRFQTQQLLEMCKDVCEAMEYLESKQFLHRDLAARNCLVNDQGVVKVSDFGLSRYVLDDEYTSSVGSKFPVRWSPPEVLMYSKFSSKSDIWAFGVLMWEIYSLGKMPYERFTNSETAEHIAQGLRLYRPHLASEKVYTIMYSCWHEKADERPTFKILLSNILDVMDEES
# [19] = target: Tyrosine-protein kinase BTK (Homo sapiens) (UniProt Q06187); settings: at 1 µM
# [20] = target: Tyrosine-protein kinase CSK (Homo sapiens) (UniProt P41240); settings: at 0.1 µM;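 note: value given is the averaged percent inhibition of CSK kinase activity, from the GSK PKIS kinase inhibitor set screening panel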
# Sequence of Tyrosine-protein kinase CSK (Homo sapiens) (P41240 2-450 limits assumed): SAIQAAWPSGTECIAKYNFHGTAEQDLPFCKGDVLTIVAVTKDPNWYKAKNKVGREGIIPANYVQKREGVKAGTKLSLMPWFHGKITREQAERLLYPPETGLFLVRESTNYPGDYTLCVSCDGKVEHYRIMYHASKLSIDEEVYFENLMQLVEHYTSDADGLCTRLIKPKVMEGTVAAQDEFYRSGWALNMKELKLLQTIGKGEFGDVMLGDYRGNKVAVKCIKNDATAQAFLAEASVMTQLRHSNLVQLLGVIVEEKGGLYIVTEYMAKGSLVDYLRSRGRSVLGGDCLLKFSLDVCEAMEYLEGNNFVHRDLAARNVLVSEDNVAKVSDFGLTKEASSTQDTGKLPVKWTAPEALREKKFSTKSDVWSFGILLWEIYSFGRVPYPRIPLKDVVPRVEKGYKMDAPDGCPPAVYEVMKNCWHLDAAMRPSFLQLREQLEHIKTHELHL
SMILES,inhibition [1] [%],inhibition [2] [%],inhibition [3] [%],inhibition [4] [%],inhibition [5] [%],inhibition [6] [%],inhibition [7] [%],inhibition [8] [%],inhibition [9] [%],inhibition [10] [%],inhibition [11] [%],inhibition [12] [%],inhibition [13] [%],inhibition [14] [%],inhibition [15] [%],inhibition [16] [%],inhibition [17] [%],inhibition [18] [%],inhibition [19] [%],inhibition [20] [%]
COc1cccc(-n2ncc3c(N/N=C/c4cccc(F)c4)ncnc32)c1,51.8,57.7,89.2,12,69.3,-1.54,-1.21,3.52,52.4,-2.89,1.49,-0.8,17.9,16.8,13.8,-0.23,5.33,-5.62,-4.52,1.19
CCc1cccc(NC(=O)Nc2ccc(Oc3ccc4nc(NC(=O)OC)[nH]c4c3)cc2)c1,51.3,18.3,26.6,7.41,23.8,1.34,3.68,14.8,44.8,9.63,25.5,2.34,0.6,-1.67,1.67,1.3,1.76,1.67,1.57,4.01
CC1=C(C(=O)Nc2ccc3[nH]ncc3c2)C(c2ccc(F)cc2)NC(=O)N1 (centres undefined),2.66,1.48,5.27,3.51,8.74,0.35,3.89,2.2,19.7,-2.41,-2.9,0.5,3.91,-3.23,1.24,1.78,5.55,-0.15,-1.83,0.78
COc1ccc(-c2ccncc2)cc1C(N)=O,2.08,4.84,2.94,4.11,5.76,3.85,6.43,3.92,4.08,-7.91,-7.29,3.55,3.47,3.29,5.58,3.09,3.57,-1.01,-0.13,2.75
CN(C)c1cc2c(Nc3ccc4nc(Cc5ccccc5)[nH]c4c3)ncnc2cn1,4.5,4.02,6.17,5.47,9.51,4.99,4.24,4.28,7.06,-8.08,-3.19,5.31,26.3,1.17,21.5,4.68,6.35,1.64,4.82,17.4
COC(=O)Nc1nc2cc(Oc3cccc(NC(=O)Nc4cc(C(F)(F)F)ccc4F)c3)ccc2[nH]1,12.6,5.16,19.8,0.82,24.6,-1,0.13,4.08,41.3,-0.41,1.25,-0.47,1.35,1.84,-1.52,-1.63,-2.33,-0.22,-0.18,-2.03
Nc1ncnc2occ(-c3ccc(NC(=O)Nc4cc(C(F)(F)F)cc(C(F)(F)F)c4)cc3)c12,83.3,9.88,42.3,3.94,43.5,2.49,10.8,6.22,48.9,-0.91,22.1,2.66,36.5,4.42,49.9,1.52,2.35,2.44,9.01,3.53
COC(=O)Nc1nc2cc(Oc3ccc(NC(=O)Nc4cccc(C(=O)O)c4)cc3)ccc2[nH]1,15.4,5.1,7.71,-2.66,6.45,-3.78,-1.37,-0.6,3.96,-0.47,-0.32,-1.59,0.01,0.22,0.47,0.95,-0.37,-1.95,-2.57,2.42
O=C1NC(=O)C(c2ccc(Cl)cc2)=C1Nc1ccc(Cl)c(C(=O)O)c1,3,2.01,0.85,-0.85,7.52,-2.28,-1.12,-0.74,7.37,2.69,7.43,-0.2,-2.5,-4.08,-3.08,0.06,-1.29,-0.05,0.05,-3.37
CCn1c(-c2nonc2N)nc2c(N3CCCC3)nccc21,0.72,-1.15,2.07,-1.74,0.66,-1.38,-2.28,0.18,7.36,0.14,4.04,-1.15,-2.43,-2.04,-1.4,-1.28,-2.02,0.03,-1.53,-7.4
Nc1nc(-c2ccc3c(c2)C(=Cc2cc(Br)c(O)c(Br)c2)C(=O)N3)cs1,1.95,-2.03,7.8,0.56,12.7,-1.31,1.3,0.45,9.86,0.81,2.96,-4.1,5.56,-0.96,-0.09,-1.42,0.1,-1.45,-0.23,-4.69
O=C1NC(=O)C(c2cccc(Cl)c2)=C1Nc1ccc(O)c(Cl)c1,-0.11,-0.8,2.65,2.51,7.89,0.73,4.45,2.29,8.28,0.38,-0.83,0.13,5.96,4.05,1.46,-2.09,-2.04,-0.33,1.57,0.82
CCn1c(-c2nonc2N)nc2c(C#CC(C)(C)O)nc(OC[C@@H](N)c3ccccc3)cc21,3.35,0.12,2.98,7.72,10.1,-0.2,10.2,5.61,1.83,2.41,3.03,0.59,0.29,-0.32,0.02,0.79,-0.34,-0.1,1.72,-1.24
CCCN1CCC=C(c2ccc(Nc3nc(Nc4ccccc4C(N)=O)c4cc[nH]c4n3)c(C)c2)C1,12.1,1.82,7.55,5.84,16.4,76.2,82.1,10,13,8.88,58.1,1.84,9.78,3.95,7.54,1.91,17.4,-2.03,-0.62,-1.32
N#Cc1c(NC(=O)c2cccc3ccccc23)sc2c1CCCC2,3.27,5.89,5.73,2.91,9.14,2.92,2.25,3.88,9.55,-4.77,-1.11,1.28,2.44,3.61,2.91,3.4,3.17,-1.4,0.24,0.06
CS(=O)(=O)CCNCc1ccc(-c2ccc3ncnc(Nc4ccc(OCc5ccccc5)c(Cl)c4)c3c2)o1,2.14,0.5,1.92,0.58,3.7,1.08,4.89,0.92,5.67,0.79,1.26,0.85,7.53,0.69,4.31,0.7,14.7,-0.28,0.13,0.67
COc1cc2ncn(-c3cc(O[C@H](C)c4ccccc4Cl)c(C(N)=O)s3)c2cc1OC,57.9,11.5,47.1,7.25,47.2,4.18,19,4.99,37.2,-0.27,8.37,5.28,23.4,2.09,9.76,-0.56,3.6,1.78,6.48,4.29
CS(=O)(=O)Nc1ccc(N/C=C2\C(=O)Nc3ccccc32)cc1,18.3,-0.43,12,-0.3,11,-2.22,5.88,0.2,8.69,2.95,4.47,0.62,18.2,-1.58,0.63,-4.62,-2.23,-1.06,-0.9,-9.22
Fc1cccc(COc2ccc(Nc3ncnc4sc(-c5cccs5)cc34)cc2Cl)c1,0.93,1.7,3.31,1.23,6.44,0.25,0.57,1.27,5.37,-4.04,1.51,1.15,3.35,1.58,4.35,-1.94,2.02,-0.95,-0.95,2.73
O=C(Nc1n[nH]c2nc(-c3ccco3)c(Br)cc12)C1CC1,26.6,3,11.5,5.46,24.1,1.26,4.4,3.57,18.4,-6.59,-1.16,3.07,20.5,7.33,4.58,6.01,3.67,-0.13,4.11,6.94
O=C1Nc2ccc(C(=O)c3ccco3)cc2C1=Cc1cc(Cl)c(O)c(Cl)c1,8.5,5.68,17.9,4.71,21.5,3.92,20.8,5.9,15.3,-4.61,-5.53,3.04,19.1,-1.7,5.27,4.83,6.88,1.4,1.76,6.31
CCn1c(-c2nonc2N)nc2cncc(C(=O)N3CCNCC3)c21,1.77,2.95,5.17,3.16,3.28,3.59,5.18,1.81,4.42,-7.98,-9.66,2.72,4.31,6.75,8.89,4.01,5.31,-1.34,1.16,4.39
CN1CCC(C(=O)Nc2n[nH]c3nnc(-c4ccccc4)cc23)CC1,5.74,1.97,5.41,2.03,4.42,2.9,6.61,0.96,2.58,-5.95,,3.19,1.79,4.52,3.87,4.01,6.78,-0.63,-0.24,4.02
COc1ccc2cc(-c3c(-c4ccncc4)nc(-c4ccc([S+](C)[O-])cc4)n3C)ccc2c1 (centres undefined),12.1,1.26,4.12,2.44,8.87,1.63,3.57,2.63,9.3,-6.33,-3.32,1.88,6.67,4.9,3.64,8.25,42,0.83,1.4,1.52
O=C1NC(=O)C(c2ccccc2Cl)=C1Nc1cccc(O)c1,6.08,3.51,3.33,4.23,9.09,2.43,4.74,4.43,1.33,-5.88,-1.28,1.66,4.61,2.35,4.21,3.64,2.79,0.01,1.37,1.31
[O-][S+]1CCN(Cc2ccc(-c3ccc4ncnc(Nc5ccc(OCc6ccccc6)c(F)c5)c4c3)o2)CC1,-1.37,2.33,-0.81,1.83,5.78,1.75,4.79,3.02,3.87,-4.98,-2.42,1.92,5.97,4.65,5.88,0.34,6.21,1.11,1.74,3.39
COc1ccccc1Nc1ncc(-c2ccccc2)o1,5.84,4.71,13.7,8.63,14.1,4.54,9.47,7.08,11.2,-6.45,-5.15,4.5,5.8,4.01,6.53,2.03,6.6,0.53,3.39,2.72
